# Results as given in PMC12864922, “TDP-43 directly inhibits mRNA accumulation in neurites through modulation of mRNA stability”.
# Whole data set: some 9,900 sequences, median “r (bound/input frequency ratio)” near 0.7, cut for the highest 2% near 6.5. The entries come from a sample that favours the highest values as a whole.
# B1: ENSMUSG00000031028.158|Tub (ssRNA)
# RNA: GGGAGUUCUACAGUCCGACGAUCGCUUCGAUAUCCGCAUGCUAUGCCAGCAUGCCAUGAUCAGUGAGGGCUGUGUGCCAUGCUUAGGGGGAUGGCGCAGGGUGAGGGGAGCAGAGGAUAUUUUAGGGCCACAAGAGCUCAGAGGUAGCGGACCUCUGUGUGGUUCACCAACAGCAAUGCUGAUCCCUGAGUAUAGGGCACAUGUCUCUUGGUUACCUCACUGGUUAAUGGCAGAGUUGAGAACCUCAAAUUCUUUUGUUCCUACUGUUGCCCAGAAACUAGACUCUCUGACCUGCUAGGGUCUCUCUUGCGGUCGCACUAGUGUGGAAUUCUCGGGUGUCAAGG
# B2: ENSMUSG00000031028.505|Tub (ssRNA)
# RNA: GGGAGUUCUACAGUCCGACGAUCGCUUCGAUAUCCGCAUGCUACUGGGAAGACAGGAGUCGGAAGCCAAGGUGUGUGGCAACAGUCUGGAAGAGAGCUUUUGGUAAUCAUACCGUCUUCAGUGACAAGGCAACAAUGCUGUAAAGUGGGUUUGUUUGGUUUUGUUUUUUCUUUCUCUUUUAUGGAAAUGGCAGGUCUAUUUGCCUCAAACGUUAUGUAGAAGUAGUUCUAAGUUUAACAAGCAAUAGAGAUGACUGCUUAGCUAGGAUCUGCAGGGAGCUCUGCUCUGCAAGCACAACACCUGCUCUUGCGGUCGCACUAGUGUGGAAUUCUCGGGUGUCAAGG
# B3: ENSMUSG00000090935.538|Synj2bp|26:32 (ssRNA)
# RNA: GGGAGUUCUACAGUCCGACGAUCGCUUCGAUAUCCGCAUGCUAAAUGGCAAGGAGGAUAAAACACUGUACACACAUGUAUUGUUGAUCUAAAUAAAAAAUAUCAUUGGUAGAAGUUUUACUUUGGUUGAUAAGGAUUCUGAUAACAUUUGGGUCUCCUUAGGAAAGAAACACUUAACUAAAACAUUUAAGUUUUAGGCAAAUACUGUAAUAUUUCACUCUUAGUUAUAUGAAAACUAAAUGAGAUGUUGAGAAUCUAUAUAGAUUAUUCAAAUUUUAUGUUUCUUAUAGACUGACUCAAAUAUCUCUUGCGGUCGCACUAGUGUGGAAUUCUCGGGUGUCAAGG
# B4: ENSMUSG00000061578.246|Ksr2 (ssRNA)
# RNA: GGGAGUUCUACAGUCCGACGAUCGCUUCGAUAUCCGCAUGCUACAGAACCUUCUCACCCCUUUGCAAAGCUCUUGCCGUCUGCACCCGGGACCCCGGGACCCACACAAGUUGUCCCCAUGUGAACAUCCUGCCUCUCCUGGUGACAUCUGUCUCUGGCUCAGCUUCUCUGCCUCUUACAGACAGUUUCCCUGUACAUUUGCUUAUGGCCCUGGGCUCCAGAGUCGCUGAAGACCACUCUCCACAGCAGCUGUAACCCCAUCUAACAAGCCCUGUUCUGGAUAUAUCUCUGUGGCCAGGGCUGGCUCUUGCGGUCGCACUAGUGUGGAAUUCUCGGGUGUCAAGG
# B5: ENSMUSG00000061578.893|Ksr2 (ssRNA)
# RNA: GGGAGUUCUACAGUCCGACGAUCGCUUCGAUAUCCGCAUGCUAGGCCAUCAGGGCCCCAUUCUGAGGUCCUGGGACACUACCCAAACCCUAGCACUCUCCCAGUGACUCUCCUAUGAGUACAUAUGCCAUCCUGCUUCCUUUGUGGCAAAACCCUGGGUCACCCAGAGACAGAUUUCCCAGAAUCCCUGGGCCACUUCUCAAUUCUACCCAUGACAGACAUGUCCCAUCCAUGAGCCCAGAUAGUCAAAGACUUCAGCACAAGGGUGUUUAGAGUAGGCAGUGUGGAAGUAUCAAUAAGGUUACUCUUGCGGUCGCACUAGUGUGGAAUUCUCGGGUGUCAAGG
# B6: ENSMUSG00000061578.293|Ksr2 (ssRNA)
# RNA: GGGAGUUCUACAGUCCGACGAUCGCUUCGAUAUCCGCAUGCUAUAAGCAUCUUAGAGUUUCUCUUUUCUCUUUAAUUGCAUCAGGACCCCUUUGGUCCAUGUACCCCGGUCUCUGUCACAUGCCUUUGUAUCUUGGAGGAAGUAAGAGAGGAGAGAGCCAGGGAGGGCUGAAGCUCUGGGACCCUGAAGUGUCCCCCGGGAACUGGGACUCACUCAUCUUCUCCUGUUUGUAGCUCAAUGACCCAGUGGGUCACAGUUCUAGGCGCUCCAAGGAAGCCAGGGGAGGGGGACUCCUCAGGAAGGCUCUUGCGGUCGCACUAGUGUGGAAUUCUCGGGUGUCAAGG
# B7: ENSMUSG00000042529.251|Kcnj12 (ssRNA)
# RNA: GGGAGUUCUACAGUCCGACGAUCGCUUCGAUAUCCGCAUGCUAAAUUUCUAAUCUAGGAGAUUCCCCUAGGACCCGCUGCAGAGGCAUGGGCUCCUCUGUGGUCCUGGCCAGACCUCUGCCCCCAAAUCUCACUGACUGUUCUAGCCUUGGCCUUGGGGCCUAAGGGUGCAUUCAGCCUGGGUGUGCUUACCUGCCACUCACCUCUCUAUCUAGUUGUCGAGUCUAGGGAAGGGCAGAGGGUGGGUCCUGGCCACUGGGUGCCACUGUGGGAGCCGGGGCACCUGUCAUUCUUUCUGAGUAGGCUCUUGCGGUCGCACUAGUGUGGAAUUCUCGGGUGUCAAGG
# B8: ENSMUSG00000031028.344|Tub (ssRNA)
# RNA: GGGAGUUCUACAGUCCGACGAUCGCUUCGAUAUCCGCAUGCUAGGUUGACAAGUUUAAGGUUGAACAGGCUGAUUUCUGGAAUCUCAUGAGUGGAGGGGACCCUGGUGGUUAAGAGCGGAACUGGAAGCACAAUGGAAAACUCUUGGACUCUGCUCUCUGCUUUACCACACACAAAAAAGAGGGUUCUUGGCUAUUUGAAUAUAAAGUUGGUAGCACCAGGAAAUAGGCUGAACUUUGUAGCCCACUGUGGAAAGGAGCAGCCUCAGCACAAACCCCUCUGUCGGGCCCUGAGUGACAAGACCCUCUUGCGGUCGCACUAGUGUGGAAUUCUCGGGUGUCAAGG
# B9: ENSMUSG00000058297.294|Spock2 (ssRNA)
# RNA: GGGAGUUCUACAGUCCGACGAUCGCUUCGAUAUCCGCAUGCUAAGAGAGAAUGAGAGAGAAUGAGAGAGAGAAUACCCGAGGGCCACCCUGAUGCCCAGGAAGAGUGAGGGCAGCCCCCUGUGUGGUGGAAGAGGCUGGGCAGCUAGCUACUGGGGACCUUGUGCUGAGGCUUCCAGGACAAAGCCCCAGUCUGGCUCUCCCCCAGCCUCUCAGGGGCACUGGCUGGUCACAUCCACUGAGUAUUGAUCGGUUGGACUUUAGGGAAGAGCCUCCUCCUUCCCAUUCCUUUCUGCCACCCUGGACUCUUGCGGUCGCACUAGUGUGGAAUUCUCGGGUGUCAAGG
# B10: ENSMUSG00000058297.296|Spock2 (ssRNA)
# RNA: GGGAGUUCUACAGUCCGACGAUCGCUUCGAUAUCCGCAUGCUAAGAGAAUGAGAGAGAGAAUACCCGAGGGCCACCCUGAUGCCCAGGAAGAGUGAGGGCAGCCCCCUGUGUGGUGGAAGAGGCUGGGCAGCUAGCUACUGGGGACCUUGUGCUGAGGCUUCCAGGACAAAGCCCCAGUCUGGCUCUCCCCCAGCCUCUCAGGGGCACUGGCUGGUCACAUCCACUGAGUAUUGAUCGGUUGGACUUUAGGGAAGAGCCUCCUCCUUCCCAUUCCUUUCUGCCACCCUGGAAUGGCCACCUUACUCUUGCGGUCGCACUAGUGUGGAAUUCUCGGGUGUCAAGG
# B11: ENSMUSG00000058297.295|Spock2 (ssRNA)
# RNA: GGGAGUUCUACAGUCCGACGAUCGCUUCGAUAUCCGCAUGCUAAAUGAGAGAGAAUGAGAGAGAGAAUACCCGAGGGCCACCCUGAUGCCCAGGAAGAGUGAGGGCAGCCCCCUGUGUGGUGGAAGAGGCUGGGCAGCUAGCUACUGGGGACCUUGUGCUGAGGCUUCCAGGACAAAGCCCCAGUCUGGCUCUCCCCCAGCCUCUCAGGGGCACUGGCUGGUCACAUCCACUGAGUAUUGAUCGGUUGGACUUUAGGGAAGAGCCUCCUCCUUCCCAUUCCUUUCUGCCACCCUGGAAUGGCCCUCUUGCGGUCGCACUAGUGUGGAAUUCUCGGGUGUCAAGG
# Target: TDP-43 (Homo sapiens, UniProt Q13148 1-414)
# Sequence (Q13148 whole entry): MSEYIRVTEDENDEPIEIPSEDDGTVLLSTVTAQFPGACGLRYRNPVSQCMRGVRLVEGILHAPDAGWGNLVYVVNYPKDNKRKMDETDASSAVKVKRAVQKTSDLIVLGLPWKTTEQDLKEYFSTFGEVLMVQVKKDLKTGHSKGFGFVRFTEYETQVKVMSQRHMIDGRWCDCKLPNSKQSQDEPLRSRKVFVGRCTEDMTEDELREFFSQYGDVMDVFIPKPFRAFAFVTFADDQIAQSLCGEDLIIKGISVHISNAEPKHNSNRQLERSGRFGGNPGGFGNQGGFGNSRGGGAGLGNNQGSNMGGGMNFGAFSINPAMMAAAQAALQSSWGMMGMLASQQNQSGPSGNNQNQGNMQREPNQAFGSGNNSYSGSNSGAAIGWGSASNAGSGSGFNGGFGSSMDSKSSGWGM
# Test: RNA Bind-n-Seq with designed 260-mer pool; 25 mM Tris-HCl, 150 mM KCl, 3 mM MgCl2, BSA (printed 500 mg/mL), 20 units/mL SUPERase IN; pH not stated; 500 nM RNA pool, 1 h, 4 C; TDP-43 5, 50, 500 nM; high values mean tight binding
# Conditions: protein: recombinant; tags: SBP (GST cleaved off with PreScission; pGEX-GST-SBP)
# How it was run: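 The incubation lasted 1 h at 4 °C and used 500 nM of an in vitro-transcribed 260-nt 3′ UTR oligo pool with recombinant SBP-tagged TDP-43 at 5, 50 or 500 nM immobilized on streptavidin beads. It took place in 25 mM Tris-HCl, 150 mM KCl, 3 mM MgCl2, BSA and SUPERase IN. Bound RNA was washed, eluted with biotin, converted to cDNA, PCR-amplified and sequenced to give R, each oligo's normalized abundance in the bound sample divided by that in input. Two independent protein batches provided the duplicates.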
row,Binder,binding signal
1,B1,0.506 R (bound/input frequency ratio)
2,B2,0.58 R (bound/input frequency ratio)
3,B3,0.0361 R (bound/input frequency ratio)
4,B4,0.544 R (bound/input frequency ratio)
5,B5,0.438 R (bound/input frequency ratio)
6,B6,0.535 R (bound/input frequency ratio)
7,B7,0.996 R (bound/input frequency ratio)
8,B8,0.993 R (bound/input frequency ratio)
9,B9,2.14 R (bound/input frequency ratio)
10,B10,9.19 R (bound/input frequency ratio)
11,B11,3.63 R (bound/input frequency ratio)
